PubChem BioAssay AID2108 (National Center for Advancing Translational Sciences (NCATS), 2009)
Results filed as inconclusive are left out. Activity calls are given as the source filed them. Calls follow the shape of the dose curve; as a rule, active = well fitted curve in the direction sought with a large enough effect; inconclusive = small, poorly fitted or top-dose-only effect, or effect the other way, or another doubt; inactive = no such curve, though single readings can be large or run the other way.

Biological target: Alpha-galactosidase A (Homo sapiens) (UniProt P06280)
Sequence (P06280 32-429 limits assumed): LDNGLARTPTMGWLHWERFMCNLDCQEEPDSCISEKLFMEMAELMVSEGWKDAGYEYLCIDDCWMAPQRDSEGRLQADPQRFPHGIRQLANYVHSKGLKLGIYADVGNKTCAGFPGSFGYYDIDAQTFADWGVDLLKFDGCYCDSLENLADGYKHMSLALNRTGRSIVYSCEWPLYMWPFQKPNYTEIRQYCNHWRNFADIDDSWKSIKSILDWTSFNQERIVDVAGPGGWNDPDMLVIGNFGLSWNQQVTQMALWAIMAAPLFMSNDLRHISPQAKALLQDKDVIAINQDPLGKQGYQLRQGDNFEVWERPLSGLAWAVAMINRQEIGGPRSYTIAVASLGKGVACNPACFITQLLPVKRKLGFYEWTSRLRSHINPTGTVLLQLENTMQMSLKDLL
Experiment: Confirmation of Inhibitors of Human alpha-Galactosidase Using Spleen Homogenate
Conditions: alpha-galactosidase enzyme activity; series mostly up to 56.2 µM
Procedure, shortened: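 AC50 values come from Hill-equation fits of normalised 4-methylumbelliferone fluorescence (365/440 nm, read after NaOH/glycine stop). Enzyme source: spleen homogenate; substrate 1 mM final; pH 5.0 citrate buffer; 40 min at 37C; compound titration 0.5 nM–58 uM.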

outcome, inactive:
O=C(O)c1c[nH]c2ccc(S(=O)(=O)N3CCOCC3)cc12
Cc1ccccc1S(=O)(=O)N1CCOCC1
Nc1cnc(Nc2ccc(Br)cc2)nc1N
COc1cc(CNc2ccc(N3CCCC3)cc2)ccc1OCc1ccccc1F
CCOc1ccc2c(c1)c(=O)c(S(=O)(=O)c1ccc(C)cc1)cn2Cc1ccccc1Cl
Clc1cc2c(cc1/C=C/c1ccc3ccccc3n1)OCO2
COc1cccc(NC(=S)NCc2ccc3c(c2)cc(C)n3C)c1
Cc1cc(/C=N/Nc2ccc([N+](=O)[O-])cn2)c(C)n1-c1ccc(C(=O)O)cc1
COc1cc2cc(CN(Cc3nnnn3Cc3ccccc3)CC3CCCO3)c(=O)[nH]c2cc1OC (stereo unspecified)
COc1ccc(/C=C/c2nnc(NC(=O)CSc3ccc(Cl)cc3)s2)cc1
COc1ccccc1NCC(=O)n1nc(C)cc1C
CN(C)N=C1c2cc(S(=O)(=O)N3CCOCC3)ccc2-c2ccc(S(=O)(=O)N3CCOCC3)cc21
N=c1sccn1CC(=O)Nc1cc(S(=O)(=O)N2CCCC2)ccc1Cl
N#Cc1ccc(S(=O)(=O)N2CCOCC2)cc1
CCOC(=O)c1cc2c(=O)n3cccc(C)c3nc2n(CCCOC)c1=NC(=O)c1cccnc1
CC1CCc2nc(-c3cc4c(ccc5ccccc54)oc3=O)sc2C1 (stereo unspecified)
CCc1ccc(-c2nc(-c3cc4ccc(OC(C)=O)cc4oc3=O)sc2C)cc1
O=c1oc2ccccc2cc1-c1nc2c(s1)CCc1ccccc1-2
COC(=O)c1c(NC(=O)Cn2nc(C(F)F)cc2C(F)F)sc(C)c1C
C[C@@H](NC(=O)c1nc[nH]c1C(=O)N[C@@H](Cc1ccccc1)C(=O)OC(C)(C)C)c1ccccc1
COC(=O)c1ccc(S(=O)(=O)N2CCOCC2)cc1
CSc1ccccc1NC(=O)CN(C)CC(=O)NCc1ccccc1
CCC(=O)N1CCN(c2ccc(Cl)cc2NC(=O)c2ccc(N3CCCC3)c([N+](=O)[O-])c2)CC1
C=C(C)CC(NCc1ccco1)c1ccc(OC)cc1 (stereo unspecified)
O=C(NN=C1c2ccccc2-c2ccccc21)c1cccc(S(=O)(=O)N2CCOCC2)c1
COc1ccc2nc3c(cc2c1)Cn1c-3nc2ccccc2c1=O
Cc1ccc(S(=O)(=O)N2CCOCC2)cc1C
CCC(C)Nc1nc(-c2cccc(OC)c2O)nc2ccccc12 (stereo unspecified)
OCC(O)C1OC(Nc2ccc(Cl)cc2)C(O)C1O (stereo unspecified)
CC1=CC(=C2C=CC(=O)C=C2)C=C(C)N1C
O=C(c1ccccc1)N1CCN(C(=O)c2ccccc2)CC1
O=S(=O)(c1ccc(-c2ccccc2)cc1)N1CCOCC1
CCOc1cc(CNc2ccc(O)cc2)cc(Cl)c1OCc1ccccc1
NC(=S)NN=C1c2cc(S(=O)(=O)N3CCOCC3)ccc2-c2ccc(S(=O)(=O)N3CCOCC3)cc21
NC(=O)NN=C1c2cc(S(=O)(=O)N3CCOCC3)ccc2-c2ccc(S(=O)(=O)N3CCOCC3)cc21
Nc1c(NCCN2CCCCC2)c2ccccc2oc1=O
